# High-throughput results: PubChem, several laboratories
# Only some compounds are listed: those with a hit (about 2.3% of all), similar ones and a draw of the others.
# SENP6 block – blocks the human protease SENP6; Q9GZR1; Recombinant SENP6 catalytic domain, aminoluciferin luminescence; inhibition, % at 10 µM; hit rate 1.8% among 330,000;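 active means inhibition above about 50% at the single tested dose, limit read from the data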;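 further: plate controls were DMSO wells with enzyme for no effect and DMSO wells lacking enzyme for full effect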
# Target sequence (Q9GZR1 628-1112 limits assumed): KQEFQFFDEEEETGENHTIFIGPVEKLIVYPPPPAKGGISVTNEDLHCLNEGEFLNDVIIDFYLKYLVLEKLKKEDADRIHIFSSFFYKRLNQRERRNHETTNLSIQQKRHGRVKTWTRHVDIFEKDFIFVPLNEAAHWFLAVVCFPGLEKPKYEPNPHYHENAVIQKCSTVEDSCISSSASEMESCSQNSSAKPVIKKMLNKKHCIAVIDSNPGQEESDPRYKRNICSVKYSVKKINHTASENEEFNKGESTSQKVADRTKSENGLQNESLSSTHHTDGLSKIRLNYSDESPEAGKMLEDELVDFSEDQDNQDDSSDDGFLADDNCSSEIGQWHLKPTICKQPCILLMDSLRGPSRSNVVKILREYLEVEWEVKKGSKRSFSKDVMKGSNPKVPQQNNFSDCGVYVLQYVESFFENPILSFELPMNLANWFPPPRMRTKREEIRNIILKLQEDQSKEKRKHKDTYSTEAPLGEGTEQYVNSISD
# HSP90 refold inh – inhibitors of HSP90 luciferase refolding in rabbit reticulocyte lysate | inhibition, % at 5.6 µM | luciferase refolding luminescence, 3 h | hit rate 0.91% among 290,000;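 active means inhibition above the screen-wide mean plus 3 SD, computed separately per campaign, cut at about 16% in these data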;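 further: 0% = DMSO wells and 100% = 60 µM geldanamycin wells; inhibitors lower the luminescence because luciferase stays unfolded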
# LGR2 antag – inhibitors of bursicon-induced Drosophila LGR2 receptor cAMP signaling; HEK293 LGR2, CRE-luciferase, bursicon-stimulated, 4 h; inhibition, % at 9.99 µM; hit rate 0.35% among 380,000; AID 720647;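 active means drop in luminescence signal, shown as inhibition above about 50% in the replicate tests, limit read from the data, passing the limit was not always enough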;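 further: agonist challenge used bursicon conditioned medium at about half maximal strength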
# SENP8 block-1 – blocks human SENP8 cleavage of Nedd8 substrate; recombinant SENP8, Nedd8 substrate fluorescence; hit rate 0.64% among 360,000; inhibition, % at 20 µM; Q96LD8; AID 602440; in the data active means inhibition mostly above about 40%, no sharp cut-off; inactive means mostly below about 27%
# SENP7 inh – SENP7 protease inhibition; Q9BQF6; recombinant SENP7, Z-RLRGG-aminoluciferin luminescence, 40 min; inhibition, % at 5 µM; hit rate 1.5% among 330,000;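 active means inhibition above about 50% at the single test dose, limit read from the data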;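 further: plate controls were DMSO with enzyme for no effect and no enzyme buffer wells for full effect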
# SENP8 block-2 – blocks the human protease SENP8; Q96LD8; hit rate 1.2% among 330,000; inhibition, % at 10 µM; AID 2540; purified SENP8, Z-RLRGG-aminoluciferin cleavage, luminescence; in the data active means inhibition above about 50%
# Active calls of the source: *; . = not tested or not shown.
SMILES,SENP6 block,HSP90 refold inh,LGR2 antag,SENP8 block-1,SENP7 inh,SENP8 block-2
CC[n+]1ccc(/C=C2\Sc3ccccc3N2CCCS(=O)(=O)[O-])c2ccccc21,-22,1,15,7,-3,2
c1ccc(CSc2nnc3ccc(-c4ccncc4)nn23)cc1,-6,2,-3,29,-11,-10
O=C(N/N=C\c1ccc(Oc2ccccc2)cc1)c1csnn1,75*,4,5,0,77*,71*
c1ccc(CCNc2ccnc3cc4ccccc4cc23)cc1,.,0,107*,-460,.,.
CN1[C@@H]2c3ccc(-c4ccccc4)c(=O)n3C[C@H]1[C@H](CO)[C@H]2C(=O)NCC1CC1,.,.,14,.,.,.
O=C(Nc1ccccc1)O[C@@H]1C[C@H]2CCC(=O)N3CC[C@@H](C1)[C@@H]23,56*,-8,.,.,60*,55*
O=[N+]([O-])c1ccc(Sc2nnnn2-c2ccccc2)nc1,16,3,68*,.,7,7
CN(C)c1ccc(C=c2c3cc([N+](=O)[O-])ccc3n3c2cc(-c2ccccc2)[n+]3C)cc1,.,.,43,51*,.,.
O=C1C(=Cc2ccc(Cl)cc2)Cc2ccccc21,.,.,-54,24,.,.
Cc1[nH]n(-c2ccccc2)c(=O)c1/C=N/NC(=O)c1cccc([N+](=O)[O-])c1,9,4,.,52*,-1,0
COc1ccc(S(=O)(=O)N2CCCCN3[C@H](CO)[C@H](c4ccc(-c5cccnc5)cc4)[C@@H]3C2)cc1,.,.,58*,.,.,.
CCCCCOC(=O)c1c(N)n(CCOC)c2nc3ccccc3nc12,9,2,.,-262,64*,63*
O=[N+]([O-])c1cc(S(=O)(=O)Oc2ccccc2)ccc1Cl,.,.,68*,17,.,.
COc1cccc(C(c2c(C)[nH]n(-c3ccccc3)c2=O)c2c(C)[nH]n(-c3ccccc3)c2=O)c1OC,15,9,14,73*,39,6
COC(=O)C1=C(C(=O)OC)SC(=C2C(=S)C(C)(C)N(C(=O)C(C)C)c3ccccc32)S1,2,1,-4,46*,8,1
CC(C)NC(=O)Nc1ccc2c(c1)C(=O)N([C@@H](C)CO)C[C@@H](C)[C@H](CN(C)CC1CCCCC1)O2,.,.,21,.,.,.
CC1=C(C)C(=O)C(N2CCOCC2)=CC1=O,.,1,5,47*,.,.
COc1ccc(C)c2sc(=NC(=O)c3ccc(C(C)=O)cc3)n(C)c12,89*,5,-84,-305,97*,82*
O=C(N/N=C/c1cccs1)c1cnccn1,5,-2,-15,24,7,-4
COc1ccc(NC(=O)N(C)C[C@H]2Oc3cc(-c4cccc(C(=O)N(C)C)c4)ccc3S(=O)(=O)N([C@@H](C)CO)C[C@@H]2C)cc1,.,.,-1,.,.,.
CC(=O)[C@@]1(O)Cc2c(O)c3c(c(O)c2[C@H](O[C@H]2C[C@H](N)[C@H](O)[C@H](C)O2)C1)C(=O)c1ccccc1C3=O,.,.,98*,29,.,.
COc1ccc(C=NNC(=S)Nc2ccc(F)cc2)cc1OC,.,.,50*,7,.,.
O=C1C=C(N2CCOCC2)c2cccc3cccc1c23,.,.,18,19,.,.
O=C(Nc1ccc(O)c(C(=O)O)c1)Oc1ccccc1,76*,4,-7,-297,56*,60*
Cc1cc(C)nc(SCc2csc(-c3ccccc3)n2)n1,60*,4,-18,11,38,30
SMILES,SENP6 block,HSP90 refold inh,LGR2 antag,SENP8 block-1,SENP7 inh,SENP8 block-2
CC(C)NC(=O)N(C)C[C@@H]1Oc2cc(C#CC(C)(C)O)ccc2S(=O)(=O)N([C@@H](C)CO)C[C@H]1C,.,.,-2,.,.,.
CCOc1ccc(-n2c(C)nc(O)c2N=Nc2ccccc2)cc1,-2,1,36,43*,6,3
O=[N+]([O-])c1cccc(C=NNc2ccc3ccccc3n2)c1O,.,.,81*,36,.,.
CCOc1cc(N2CCOCC2)c(OCC)cc1NC(C)C(=O)N1CCN(CC)CC1 (stereo not drawn),.,1,20,58*,.,.
O=c1c2cc(Cl)ccc2nc(-c2ccc(Cl)c(Cl)c2)n1O,59*,8,9,-19,9,15
CCOC(=O)C1(CCCc2ccccc2)CCN(C(=O)CCc2cnn(C)c2)CC1,-8,3,6,15,-7,-2
O=C(C[C@@H]1C[C@H]2c3cc(NC(=O)NC4CCCCC4)ccc3O[C@H]2[C@@H](CO)O1)NC1CCCCC1,.,.,26,.,.,.
O=C(c1ccc(F)cc1)C(CN1CCOCC1)c1ccccc1 (stereo not drawn),-9,-4,58*,10,2,1
Cc1ccc2nc(-c3ccc(SCC(=O)Nc4ccc5c(c4)OCCO5)nc3)[nH]c2c1,-27,-2,-17,-372,51*,-11
Cc1ccc(S(=O)(=O)NCC[C@@H]2CC[C@H](NC(=O)c3ccccn3)[C@@H](CO)O2)cc1,.,.,-22,.,.,.
C=CCN=C1NC(CCc2ccccc2)C(C(=O)OC)=C(C)N1Cc1cccc(C(F)(F)F)c1 (stereo not drawn),.,.,62*,.,.,.
COC(=O)c1cc(C(=O)N2CCN(C(=O)c3ccco3)CC2)cc([N+](=O)[O-])c1,-5,0,-19,-1,-4,-4
CC(C)NC(=O)NC(=O)COc1ccc(Br)cc1Br,9,11,53*,0,2,-12
O=C(c1ccc(Br)o1)N1CCc2ccccc21,94*,-2,.,.,95*,93*
O=C1C=C(N2CCOCC2)c2ccccc2C1=O,90*,11,30,-150,90*,94*
CCOC(=O)CSc1ccc(-c2nc3cc(C)c(C)cc3[nH]2)cn1,-23,2,.,-356,-17,-10
CS(=O)(=O)c1ccc(C(=O)OCC(=O)NC(=O)C2CCCCC2)cc1[N+](=O)[O-],-12,5,60*,12,3,2
O=C(O)c1ccccc1NS(=O)(=O)c1ccc(NN=Cc2ccc(F)cc2)c([N+](=O)[O-])c1,33,.,.,29,3,8
C[C@H]1CN([C@@H](C)CO)S(=O)(=O)c2ccc(C3=CCCC3)cc2O[C@H]1CN(C)S(=O)(=O)c1cn(C)cn1,.,.,-23,.,.,.
CCOC(=O)c1c(CSC(=N)N)n(-c2ccccc2)c2cc(Br)c(OC(C)=O)cc12,-15,-1,63*,14,-8,-1
O=C(c1cnn(C(=O)c2ccccc2)c1)c1ccccc1O,-11,2,15,-96,5,-9
O=C(N[C@@H]1CC[C@@H](CCNS(=O)(=O)c2ccc(F)cc2)O[C@@H]1CO)C1CCCC1,.,.,9,.,.,.
CCN1CCN(C2=C(NS(=O)(=O)c3ccccc3)C(=O)c3ccccc3C2=O)CC1,38,1,-7,58*,43,24
CCC(=O)N1CC2(C1)CN(C(=O)Nc1ccccc1F)[C@H](CO)c1[nH]c3cc(OC)ccc3c12,.,.,-19,.,.,.
